Measurements as given in publication PMC5540273 (PLoS ONE, 2017).

Tests used:
Conditions in all cases: concentration: 1 μM, replicates: in singlicate; n = 1
SIK2 = system: SIK2
SIK = system: SIK
SLK = system: SLK
SNARK = system: T1, SNARK
T1 construct: gene NUAK2

SNRK = system: SNRK
SRC = system: SRC
SRMS = system: SRMS
SRPK1 = system: SRPK1
SRPK2 = system: SRPK2
SRPK3 = system: SRPK3
STK16 = system: STK16
STK33 = system: STK33
STK35 = system: STK35
STK36 = system: STK36
STK39 = system: STK39
SYK = system: SYK
SgK110 = system: SgK110
TAK1 = system: T2, TAK1
T2 construct: gene MAP3K7

TAOK1 = system: TAOK1
TAOK2 = system: TAOK2
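Further: KINOMEscan kinase panel screen.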

Compound	%Inh (SIK2) [%]	%Inh (SIK) [%]	%Inh (SLK) [%]	%Inh (SNARK) [%]	%Inh (SNRK) [%]	%Inh (SRC) [%]	%Inh (SRMS) [%]	%Inh (SRPK1) [%]	%Inh (SRPK2) [%]	%Inh (SRPK3) [%]	%Inh (STK16) [%]	%Inh (STK33) [%]	%Inh (STK35) [%]	%Inh (STK36) [%]	%Inh (STK39) [%]	%Inh (SYK) [%]	%Inh (SgK110) [%]	%Inh (TAK1) [%]	%Inh (TAOK1) [%]	%Inh (TAOK2) [%]
Fc1cc(Cl)ccc1Nc1ccnc2cc(-c3ccc(CN4CCCCC4)o3)ccc12 [GW560116]	22	9	0	0	0	90.8	0	0	35	0	1	0	0	0	0	0	0	0	0	0
COc1cc2ncn(-c3cc(OCC4CCCO4)c(C(N)=O)s3)c2cc1OC (stereo not drawn) [GSK204607]	93.5	0	96.3	39	0	0	0	28	11	0	5	0	90	0	0	12	0	18	0	0
CCn1c(-c2ccccn2)nc2cnccc21 [SB-736398]	3	0	8	0	0	79	0	0	27	5	0	0	1	0	31	0	15	0	0	33
